The values that follow come from PubChem BioAssay (EPA / NIEHS).

The AC50 is the concentration at which the activity in the assay is half-maximal.

Experiment [1] can be described thus: Tanguay_ZF_120hpf_JAW_legacy: (Legacy) Oregon State University Tanguay Lab 120 Hour Post-fertilization zebrafish Assay for Jaw Malformation (AID 2283638).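 As to AC50: active means more embryos with jaw malformation than DMSO controls.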 A digest of the protocol: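 Dechorionated Tropical 5D wild-type zebrafish embryos, one per well, exposed statically from 6 hpf to 120 hpf at 28C in 0.64% DMSO. Jaw malformation was scored by brightfield microscopy as present or absent. It was not scored in dead embryos.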

Experiment [2] is described as follows: Tanguay_ZF_120hpf_OTIC_legacy: (Legacy) Oregon State University Tanguay Lab 120 Hour Post-fertilization zebrafish Assay for Otic Vesicle Malformation (AID 2283639). The procedure, abridged:
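Wild-type zebrafish larvae, whole-embryo exposure from early stage to 120 hpf at 28C. Binary brightfield scoring of otic vesicle morphology, fitted in the positive direction against the DMSO baseline.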

Experiment [3] is described as follows: Tanguay_ZF_120hpf_PE_legacy: (Legacy) Oregon State University Tanguay Lab 120 Hour Post-fertilization zebrafish Assay for Pericardial Edema (AID 2283640).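 As to AC50: potency for increased incidence of pericardial edema versus DMSO baseline.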 A digest of the protocol:
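Tropical 5D wild-type zebrafish embryos were statically exposed until 120 hpf at 28C, with 0.64% DMSO final. Pericardial edema was scored by brightfield as present or absent; endpoints were not scored in dead embryos.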

Experiment [4] in a line: Tanguay_ZF_120hpf_BRAI_legacy: (Legacy) Oregon State University Tanguay Lab 120 Hour Post-fertilization zebrafish Assay for Brain Malformation (AID 2283641). The procedure, abridged:
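Tropical 5D wild-type zebrafish embryos exposed statically until 120 hpf at 28C, 0.64% DMSO final, sealed and dark. Brain malformation scored present/absent by brightfield at 120 hpf; dead embryos excluded. Trimethyltin chloride 5uM positive control.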

The nature of experiment [5]: Tanguay_ZF_120hpf_SOMI_legacy: (Legacy) Oregon State University Tanguay Lab 120 Hour Post-fertilization zebrafish Assay for Somite Malformation (AID 2283647). A digest of the protocol:
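Dechorionated Tropical 5D wild-type zebrafish embryos, one per well from 6 hpf, statically exposed at 28C to 120 hpf in 0.64% DMSO; somite malformation scored present/absent by brightfield; trimethyltin 5 uM positive control; dead embryos not scored.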

The nature of experiment [6]: Tanguay_ZF_120hpf_CFIN_legacy: (Legacy) Oregon State University Tanguay Lab 120 Hour Post-fertilization zebrafish Assay for Caudal Fin Malformation (AID 2283649). A digest of the protocol: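 Dechorionated Tropical 5D wild-type embryos, one per well from 6 hpf, static exposure to 120 hpf at 28C in 0.64% DMSO. Caudal fin malformation scored by brightfield as present/absent; not scored in dead embryos.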

A short description of experiment [7]: Tanguay_ZF_120hpf_PIG_legacy: (Legacy) Oregon State University Tanguay Lab 120 Hour Post-fertilization zebrafish Assay for Pigmentation Malformation (AID 2283650). The procedure, abridged:
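Endpoint is incidence of abnormal pigmentation at 120 hpf in dechorionated 5D zebrafish exposed singly from 6 hpf at 28C, DMSO vehicle at 0.64%. Embryos dying by 24 or 120 hpf are excluded from scoring.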

Experiment [8] can be described thus: Tanguay_ZF_120hpf_CIRC_legacy: (Legacy) Oregon State University Tanguay Lab 120 Hour Post-fertilization zebrafish Assay for Circulatory Malformation (AID 2283651). The procedure, abridged:
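Binary circulatory-malformation call at 120 hpf via brightfield imaging, relative to DMSO controls. Embryos (5D strain, chorion removed) received static, light-shielded exposure at 28C.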

The nature of experiment [9]: Tanguay_ZF_120hpf_PFIN_legacy: (Legacy) Oregon State University Tanguay Lab 120 Hour Post-fertilization zebrafish Assay for Pectoral Fin Malformation (AID 2283648).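 Also: each larva judged yes or no for fin defect by brightfield with dead larvae skipped.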 The procedure, abridged: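 Scoring of pectoral fin malformation was binary, made at 120 hpf on larvae exposed statically from 6 hpf after enzymatic chorion removal. Activity was fitted upward relative to DMSO controls at 0.64% (vol/vol).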

Read-out in experiment [10]: kallikrein-3 (KLK3), KLK3 (gene 354)
The experiment can be described thus: LTEA_HepaRG_KLK3: Life Technologies and Expression Analysis (LTEA) Assay for kallikrein-3 (KLK3) using HepaRG (AID 2283652; active = hit-call score of the fitted dose curve at least 0.9, where 1 is the maximum; inactive = score below 0.9). The following applies: mRNA level, 48 h; actives raise or lower the signal. The procedure, abridged:
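KLK3 transcript levels were measured by TaqMan qRT-PCR with normalisation to three housekeeping genes. HepaRG cultures received chemicals for 48 h at up to 100 uM (half-log, 8 points, 0.5% DMSO vehicle), fitted in both directions against DMSO.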

Results filed as inconclusive are left out. Calls of active or inactive are those of the source. The calls were made as follows, unless noted: active = hit-call score of the fitted dose curve at least 0.9, where 1 is the maximum; inconclusive = response in the unintended direction; inactive = score below 0.9.

Regarding `Fc1ccccc1[C@@H](F)COC1CCC(Nc2ncnc3[nH]ncc23)CC1` (some centres undefined), the AC50 in experiment [1] is 38 µM (active); in experiment [3], 34.9 µM (active). The molecule was classed as inactive in [2], in experiment [4], in experiment [5], in [6], in experiment [7] and in experiment [8].

For the molecule `Cc1ccc(N)cc1O`, the molecule was called inactive in experiment [1], in experiment [2], in [3], in experiment [4], in experiment [5] and in experiment [6]. Besides, the molecule was classed as inactive in experiment [7] and in [8].

With `CC(C)CCO`, the molecule was classed as inactive in experiment [1], in experiment [2], in experiment [3], in experiment [4], in experiment [9] and in [6]. Further, the result in [7] and in experiment [8] was inactive.

For `CC(C)=CCC/C(C)=C/CO`, the outcome in [1], in [2], in experiment [3], in [4], in experiment [5] and in experiment [9] was inactive. In addition, the result in [7] and in experiment [8] was inactive. For the same molecule, the AC50 in experiment [6] was 31.6 µM (active).

For the molecule `CC(=O)OC[C@H]1O[C@@](COC(C)=O)(O[C@H]2O[C@H](COC(C)=O)[C@@H](OC(C)=O)[C@H](OC(C)=O)[C@H]2OC(C)=O)[C@@H](OC(C)=O)[C@@H]1OC(C)=O`, the molecule was classed as inactive in experiment [1], in experiment [2], in [3], in [4], in experiment [9] and in experiment [6]. For the same molecule, the molecule was classed as inactive in [7] and in experiment [8].

`C1N2CN3CN1CN(C2)C3`: the result in experiment [1], in experiment [2], in experiment [3], in experiment [4], in [5] and in experiment [6] was inactive. In addition, the molecule was classed as inactive in experiment [8].

Regarding `Oc1ccc2c(c1)-c1ccccc1C2`, the AC50 in experiment [1] is 37.7 µM (active); in experiment [3], 34.5 µM (active); in experiment [9], 36 µM (active); in experiment [6], 35.1 µM (active); in experiment [7], 41 µM (active). Also, the molecule was classed as inactive in experiment [2], in [4] and in experiment [8].

Turning to `CC/C(=C\C(=N/O)C(N)=O)C(C)[N+](=O)[O-]` (centres undefined), the call in [1], in experiment [2], in [3], in experiment [4], in experiment [5] and in experiment [6] was inactive. Moreover, the molecule was classed as inactive in experiment [7] and in experiment [8].

For `Cc1c(-c2cccnc2)c2ccccc2n1CCCCC(=O)O`, the molecule was called inactive in experiment [1], in experiment [2], in experiment [3], in experiment [4], in [5] and in experiment [6]. The result in experiment [7] and in experiment [8] was inactive.

In the case of `CCC(C)(C)C(=O)O[C@H]1C[C@@H](C)C=C2C=C[C@H](C)[C@H](CC[C@@H]3C[C@@H](O)CC(=O)O3)[C@H]21`, the AC50 was 0.766 µM (active) in experiment [1]; 0.747 µM (active) in experiment [2]; 0.64 µM (active) in [3]; 0.645 µM (active) in experiment [4]; 0.652 µM (active) in [9]; 0.666 µM (active) in [7]. Moreover, the outcome in [5], in [6] and in experiment [8] was inactive.

On to `CCCCCCCCCCCCCCCO`, for which the result in experiment [1], in [2], in experiment [3], in experiment [4], in experiment [6] and in experiment [7] was inactive. The outcome in experiment [8] was inactive.

As for `CNCc1ccc(NC(=O)c2c[nH]c3c2C(=O)CCC3)cc1`, the outcome in [1], in [2], in experiment [3], in experiment [4], in experiment [6] and in experiment [7] was inactive. Besides, in experiment [8], the molecule was called inactive.

Consider `CC(C)CCCCCCOC(=O)c1ccc(C(=O)OCCCCCCC(C)C)c(C(=O)OCCCCCCC(C)C)c1`, for which the outcome in experiment [1], in experiment [2], in [3], in [4], in experiment [6] and in experiment [7] was inactive. Moreover, the result in experiment [8] and in experiment [10] was inactive.

Regarding `CC(=O)c1ccc2c(c1)[C@H](NC(=O)c1ccc(F)cc1)[C@@H](O)C(C)(C)O2`, the outcome in experiment [1], in experiment [2], in [3], in experiment [4], in experiment [6] and in experiment [7] was inactive. Further, the molecule was called inactive in experiment [8].

In the case of `CC(C)CCCCCCCOC(=O)CCCCC(=O)OCCCCCCCC(C)C`, the call in experiment [1], in experiment [2], in [3], in [4], in [6] and in experiment [7] was inactive. Moreover, the outcome in experiment [8] was inactive.

On to `CC(C)c1cccc(C(C)C)c1N1C(=O)c2ccc(O)cc2C1=O`, for which the molecule was called inactive in [1], in [2], in [3], in experiment [4], in experiment [9] and in [6]. Moreover, the molecule was classed as inactive in experiment [8] and in experiment [10].

Consider `COc1cccc(-c2ccc(/C=C\CN3CCCCCC3)cc2Cl)c1`, for which the outcome in experiment [1], in experiment [2], in experiment [3], in experiment [4], in experiment [9] and in experiment [7] was inactive.

With `CCCCC(CC)COC(=O)CCCCCCCCC(=O)OCC(CC)CCCC` (centres undefined), the result in experiment [1], in experiment [2], in [3], in experiment [4], in experiment [6] and in [7] was inactive. In addition, in experiment [8], the molecule was classed as inactive.

Take `CCOC(=O)CC(CC(=O)OCC)(OC(C)=O)C(=O)OCC`: the call in [1], in experiment [2], in experiment [3], in experiment [4], in experiment [6] and in [7] was inactive. Further, in experiment [8], the call was inactive.

As to `CC[C@H]1OC(=O)[C@H](C)[C@@H](O[C@H]2C[C@@](C)(OC)[C@@H](O)[C@H](C)O2)[C@H](C)[C@@H](O[C@@H]2O[C@H](C)C[C@H](N(C)C)[C@H]2O)[C@](C)(O)C[C@@H](C)C(=O)[C@H](C)[C@@H](O)[C@]1(C)O`, the molecule was called inactive in experiment [1], in experiment [2], in experiment [3], in experiment [4], in [6] and in experiment [7]. Also, in [8], the molecule was called inactive.

On to `O=C1OC(=O)C2C3C=CC(C3)C12` (centres undefined), for which the call in experiment [1], in experiment [2], in experiment [3], in [4], in [9] and in [6] was inactive. In addition, in [8], the molecule was called inactive.
